# Compound activity deposited in PubChem by several laboratories.
# iPSC survival up: enhancers of single-cell hiPSC survival, primary screen, ATPlite luminescence; 100% = ROCK inhibitor wells, 0% = DMSO; survival enhancement, % at 20 µM; hit rate 0.044% among 360,000; in the data active = survival enhancement above about 18%;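 also: cells exposed to compounds for 16 hours before the ATP read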
# ARNT TACC3 PPI: disruptors of ARNT/TACC3 protein interaction, primary screen, biochemical, AlphaScreen, single concentration; Transforming acidic coiled-coil-containing protein 3 (Homo sapiens), Q9Y6A5; AlphaScreen His-ARNT PAS-B/GST-TACC3 binding, luminescence; TACC3 fragment carries E629A point mutation; inhibition, % at 9.99 µM; hit rate 0.66% among 390,000;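 active = mean inhibition of replicates at least 50% and at least half of replicates each reaching 50%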;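 also: 0% = complete ARNT plus TACC3 wells and 100% = ARNT alone without TACC3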
# INS-1E GSIS act: GLuc luminescence reporter in INS-1E cells, primary screen for activators of glucose-dependent secretion of insulin; INS-1E GLuc reporter insulin secretion, 2-3 h; activation, % at 16.6 µM; hit rate 0.61% among 370,000; AID 743287, 2014;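 active = lowest replicate activation of at least 40%, so every replicate reaches that level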;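 also: 0% = median of neutral control wells and 100% = median of IBMX positive control wells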
# NRP1-CendR mod: modulators of CendR peptide binding to NRP-1, primary screen, biochemical, fluorescence polarization, uHTS. Neuropilin-1 (Homo sapiens), O14786. FAM-RPARPAR peptide binding to NRP-1. inhibition, % at 25 µM. hit rate 0.85% among 360,000;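 active = inhibition or corrected inhibition above about 18%, plus a signal ratio from 0.5 to 1.5, limit read from the data, passing the limit was not always enough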
# ABCB6 inh MLPCN: ABCB6 transporter inhibitors, primary screen, K562-ABCB6 cells, flow cytometry, MLPCN library. AID 602162, 2011. ATP-binding cassette sub-family B member 6 (Homo sapiens), Q9NP58. K562-ABCB6 porphyrin accumulation, 1 h; stronger effect = lower value. hit rate 0.19% among 360,000. fluorescence ratio to DMSO, % at 10 µM;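 active = fluorescence ratio to DMSO below 75%, the collection mean minus 3 SD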;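 also: signal is porphyrin accumulated inside mitochondria; 100% equals median channel fluorescence of DMSO control wells; lower ratio means ABCB6 inhibition with less porphyrin fluorescence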
# Numbers without * were called inactive; · = not tested or not shown. The list is not random: actives were taken first. Their share in the collection is about 1.8%.
SMILES,iPSC survival up,ARNT TACC3 PPI,INS-1E GSIS act,NRP1-CendR mod,ABCB6 inh MLPCN
COc1ccc(-c2cc(N)n(S(=O)(=O)c3c(F)c(F)c(F)c(F)c3F)n2)cc1OC,9,43,14,26*,98
O=C(O)COc1ccccc1/C=N/NC(=O)c1cc(-c2ccc(F)cc2)nc2ccccc12,0,47*,10,9,98
Cc1ccc(S(=O)(=O)N(C)C[C@@H]2Oc3ccc(NC(=O)CCC(F)(F)F)cc3C(=O)N([C@@H](C)CO)C[C@H]2C)cc1,·,1,9,·,·
O=C1C=CC(=O)N1CCNc1ncc(C(F)(F)F)cc1Cl,-3,-12,147*,-3,96
COc1ccc(-c2ccc(C(=O)NCc3ccc(F)c(F)c3)c3occc23)c(C)c1,-1,·,0,-8,105
CO[C@@H]1CN(C)C(=O)c2cc(NC(=O)C3CCC3)ccc2OC[C@@H](C)N(C(=O)CN(C)C)C[C@@H]1C,·,0,10,·,·
O=C(Nc1cc(F)ccc1F)N[C@@H]1CC[C@@H](CCNC(=O)c2cnccn2)O[C@@H]1CO,·,·,8,·,·
Cc1ccc2sc(N3CCN(C(=O)c4ccc([N+](=O)[O-])o4)CC3)nc2c1C,0,4,87*,2,100
CCc1ccc(/C=C2\SC(=S)N(CCCC(=O)NCCCN3CCOCC3)C2=O)cc1,-3,·,41*,-3,101
CCOC(=O)/C(=N\Nc1cccc(Cl)c1)Sc1nnc(-c2ccc(OC)cc2)n1C,-2,46*,8,8,104
O=C(NCC1CCCCC1)c1ccc(F)c(S(=O)(=O)N2CCOCC2)c1,0,1,1,21*,85
CO[C@@H]1CN(C)C(=O)c2cc(NC(C)=O)ccc2OC[C@@H](C)N(Cc2ccccc2F)C[C@@H]1C,·,-6,-9,·,·
O=C(CN1C(=O)c2ccccc2C1=O)NCC1CCCO1 (centres undefined),-2,0,·,8,101
COc1ccc(-c2nc3cccc(C)n3c2NCc2ccco2)cc1OC,0,-3,65*,7,96
CCCc1c(O)c2ccccc2[nH]c1=O,-1,-10,·,26*,102
C[C@H](CO)N1C[C@H](C)[C@@H](CN(C)C(=O)CN(C)C)Oc2cc(C#CC3CC3)ccc2S1(=O)=O,·,4,-4,·,·
Cc1ccc(F)c([C@H]2[C@@H]3C=CCC[C@@]3(C)C(=O)N2Cc2ccccc2)c1,0,0,-12,28*,101
C[C@@H]1CCCCO[C@@H](CN(C)C(=O)NC2CCCCC2)[C@H](C)CN([C@H](C)CO)C(=O)c2cc(NS(=O)(=O)c3cccs3)ccc2O1,·,2,-24,·,·
COc1ccc(-c2cnc(N)n2C)cc1,-1,69*,-2,13,101
CC(=O)N1N=C(c2ccc(Br)cc2)OC1(C)CC(=O)Nc1ccccc1 (centres undefined),3,-4,57*,12,98
O=C(CC1CC1)N1CC2(C1)[C@@H](c1ccccc1)[C@H](CO)N2CC1CCOCC1,·,·,9,·,·
Cc1occc1C(=O)Nc1cccc(Cl)c1Cl,0,-2,3,29*,98
COc1ccc2c3c(n(C)c2c1)[C@@H](CO)N(C(=O)Nc1ccc(F)cc1)CC31CN(S(=O)(=O)c2cccc(F)c2)C1,·,·,-3,·,·
N#Cc1c(-c2ccccc2)ccn(Cc2ccc(Cl)cc2)c1=O,-1,-6,·,-11,97
CCn1c(Cl)c(C=O)s/c1=N\S(=O)(=O)c1ccccc1,44*,9,58*,-12,38*
SMILES,iPSC survival up,ARNT TACC3 PPI,INS-1E GSIS act,NRP1-CendR mod,ABCB6 inh MLPCN
CCCCCCCCN1C(=O)[C@@H](CC(=O)N2CCN(C(=O)c3ccco3)CC2)C[C@@]2(C(=O)OC)C1=C[C@H](C1CCCC1)O[C@@H]2C,·,·,54*,·,·
C[C@@H]1COCc2cn(nn2)CC[C@@H](Cc2ccccc2)C(=O)N1,·,·,11,·,·
COc1ccc(-c2ccc(SCC(=O)NC3CCCC3)nn2)cc1OC,0,3,80*,10,105
C=CCOc1ccc2c(c1)CCC1C2CCC2(C)C(O)C(O)CC12 (centres undefined),0,-2,47*,-2,104
Cc1ccc(S(=O)(=O)Oc2ccc(N3C(=O)C4C5CCC(C5)C4C3=O)cc2)cc1 (centres undefined),2,30,-14,24*,94
CC1(C)C(=O)Nc2ccccc2N1C(=O)COC(=O)c1ccc([N+](=O)[O-])o1,1,-6,-8,3,98
CCN1CCN(CCNC(=O)c2ccc(/C=C3/Sc4ccccc4N(Cc4ccccc4C)C3=O)cc2)CC1,0,37,27,7,105
CO[C@H]1CN(C)C(=O)c2cc(NS(C)(=O)=O)ccc2OC[C@H](C)N(Cc2cccnc2)C[C@H]1C,·,·,5,·,·
COC(C[C@@H]1O[C@@H]1[C@H](O)[C@H](C)OCc1ccccc1)OC,-1,-4,0,19,83
O=C(c1ccccc1)c1ccccc1N1C(=O)C=CC1=O,3,-7,192*,-4,138
C[C@H](CO)N1C[C@H](C)[C@H](CN(C)C(=O)C2CCC2)Oc2cc(-c3ccccc3)ccc2S1(=O)=O,·,·,-9,·,·
CCCCc1n[nH]c(=S)n1Cc1ccc(C)cc1,-1,·,20,27*,97
CC(C)=NNc1ncnc2nc[nH]c12,-1,72*,·,-2,88
Oc1ccc(CNc2ccc(F)cc2)c2cccnc12,-3,·,-2,-9,102
O=c1nc(N/N=C/c2ccccn2)cn[nH]1,-4,64*,7,8,101
O=C(O)c1cn(Cc2ccccc2)c2ccc(Cl)cc2c1=O,1,-7,5,23*,98
CC(C)C1CC2=C(C(=O)OC(C)(C)O2)C(c2ccc(Cl)cc2)O1 (centres undefined),5,·,·,1,105
Cc1cc(Cl)c(S(=O)(=O)Nc2ccc3c(c2)OCCO3)cc1OCC(=O)NC1CCCCC1,0,-8,·,-5,73*
Clc1nc(-c2ccccc2)ncc1Oc1ccccc1,0,·,8,8,87
CCC(=O)Nc1nnc(-c2ccccn2)o1,1,48*,0,5,102
COc1cc(/C=N/S(=O)(=O)CCc2ccccc2)cc(OC)c1O,1,-4,3,39*,104
COc1ccc(S(=O)(=O)N2CCN(Cc3ccc(OCCO)cc3)CC2)cc1,·,1,·,·,·
